Measurements reported in PubChem BioAssay (NCATS).
“And” between values parts separate entries of the source, which are not always exact repeats. Equal values may be shown once. Records with an inconclusive call do not appear. The source made the active and inactive calls. Unless noted, calls follow the shape of the dose curve; as a rule, active = well fitted curve in the direction sought with a large enough effect; inconclusive = small, poorly fitted or top-dose-only effect, or another doubt; inactive = no such curve, though single readings can be large; an effect the other way counts as inactive or inconclusive.

Assays:
[1] = target: Estrogen receptor (Homo sapiens) (UniProt P03372); assay: qHTS assay for small molecule antagonists of estrogen receptor alpha signaling (AID 588513; active = well fitted curve in the direction sought with a large enough effect in the signal ratio, with a control signal flat, not every such curve was filed as active; the % refers to the signal ratio; also: % is scaled to controls: 0 for no effect and ±100 for the full control effect)
Sequence of Estrogen receptor (Homo sapiens) (P03372 whole entry, looked up): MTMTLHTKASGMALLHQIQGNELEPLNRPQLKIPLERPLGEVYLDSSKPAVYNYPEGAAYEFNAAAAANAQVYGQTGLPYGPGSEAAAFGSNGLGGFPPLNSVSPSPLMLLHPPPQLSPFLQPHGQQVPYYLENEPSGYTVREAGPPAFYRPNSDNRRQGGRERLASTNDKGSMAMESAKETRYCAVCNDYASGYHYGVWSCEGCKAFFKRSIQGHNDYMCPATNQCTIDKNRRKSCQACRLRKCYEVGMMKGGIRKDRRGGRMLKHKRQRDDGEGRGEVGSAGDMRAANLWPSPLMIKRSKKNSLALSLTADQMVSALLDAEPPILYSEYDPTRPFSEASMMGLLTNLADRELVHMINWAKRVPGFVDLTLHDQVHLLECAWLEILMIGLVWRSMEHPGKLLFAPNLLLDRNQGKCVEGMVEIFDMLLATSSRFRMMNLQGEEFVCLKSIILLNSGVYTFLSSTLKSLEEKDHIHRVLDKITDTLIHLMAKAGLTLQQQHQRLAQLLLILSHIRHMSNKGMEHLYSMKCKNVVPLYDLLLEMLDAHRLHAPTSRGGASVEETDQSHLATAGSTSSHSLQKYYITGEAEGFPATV
How it was run: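 ER-alpha-UAS-bla GripTite HEK 293 cells in medium with 2% charcoal/dextran-treated FBS were preincubated 4 h at 37 C, dosed with compound (1:2 titration), stimulated with 0.5nM 17-beta-estradiol for 18 h, then read by CCF4 beta-lactamase fluorescence.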

[2] = qHTS assay for small molecule antagonists of peroxisome proliferator-activated receptor delta signaling (AID 588535); details: HEK293T PPARd-UAS-bla, beta-lactamase FRET ratio, 18 h; 460 nm channel;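 also: cells co-treated with a PPAR-delta agonist as stimulator during compound exposure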
How it was run: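 Beta-lactamase reporter read-out (405 nm excitation, 460/530 nm emission) after CCF4 loading for 2 hrs at RT. HEK293T PPAR-delta-UAS-bla cells, 2% charcoal/dextran FBS, compounds for 18 hrs at 37 C. Hill fit gave IC50 and efficacy.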

[3] = target: Peroxisome proliferator-activated receptor gamma (Homo sapiens) (UniProt P37231); assay: qHTS assay for small molecule agonists of peroxisome proliferator-activated receptor gamma signaling (AID 588536; active = well fitted curve in the direction sought with a large enough effect in the signal ratio, with a control signal flat, not every such curve was filed as active; the % refers to the signal ratio;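 also: 0% = DMSO basal wells and 100% = rosiglitazone at 2 µM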)
Sequence of Peroxisome proliferator-activated receptor gamma (Homo sapiens) (P37231 whole entry, looked up): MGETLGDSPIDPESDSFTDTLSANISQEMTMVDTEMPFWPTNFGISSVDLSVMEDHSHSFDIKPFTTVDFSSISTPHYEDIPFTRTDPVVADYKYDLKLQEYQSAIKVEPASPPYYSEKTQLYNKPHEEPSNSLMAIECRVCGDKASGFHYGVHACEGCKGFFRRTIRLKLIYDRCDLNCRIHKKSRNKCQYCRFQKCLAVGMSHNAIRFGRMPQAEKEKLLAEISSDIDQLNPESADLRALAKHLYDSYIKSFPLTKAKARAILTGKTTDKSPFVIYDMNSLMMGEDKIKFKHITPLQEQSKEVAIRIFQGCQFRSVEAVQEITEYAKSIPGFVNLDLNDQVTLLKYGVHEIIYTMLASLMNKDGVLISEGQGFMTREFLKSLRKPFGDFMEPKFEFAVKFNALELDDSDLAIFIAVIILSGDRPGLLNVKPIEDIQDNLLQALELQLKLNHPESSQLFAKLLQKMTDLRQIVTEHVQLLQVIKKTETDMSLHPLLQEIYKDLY
How it was run: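 This is an agonist-mode beta-lactamase reporter assay in HEK293 PPAR-gamma-UAS-bla cells with 1% charcoal/dextran FBS. Compound titrations ran 16 h at 37 C before CCF4 detection. EC50 and efficacy are Hill fits scaled to 2 uM rosiglitazone (100%) and DMSO basal.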

[4] = target: Peroxisome proliferator-activated receptor gamma (Homo sapiens) (UniProt P37231); assay: qHTS assay for small molecule antagonists of peroxisome proliferator-activated receptor gamma signaling (AID 588537; active = well fitted inhibition curve with a large enough effect in the signal ratio, with a control signal flat, not every such curve was filed as active; the % refers to the signal ratio;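 also: reporter cells co-stimulated with 50 nM rosiglitazone agonist during compound treatment; % of control where 0% means no effect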)
How it was run: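 Read-out: CCF4 fluorescence (ex 405, em 460/530 nm) after 2 h at RT. Cells were HEK293 carrying a UAS-bla reporter and treated 16 h at 37 C with compound plus rosiglitazone (50 nM final). Normalized to rosiglitazone and DMSO.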

[5] = target: Vitamin D3 receptor (Homo sapiens) (UniProt P11473); assay: qHTS assay for small molecule antagonists of vitamin D receptor signaling (AID 588541; calls by dose curve;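 also: receptor activated by calcitriol during compound treatment; series mostly up to about 77 µM; % is scaled to controls: 0 for no effect and ±100 for the full control effect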)
Sequence of Vitamin D3 receptor (Homo sapiens) (P11473 whole entry, looked up): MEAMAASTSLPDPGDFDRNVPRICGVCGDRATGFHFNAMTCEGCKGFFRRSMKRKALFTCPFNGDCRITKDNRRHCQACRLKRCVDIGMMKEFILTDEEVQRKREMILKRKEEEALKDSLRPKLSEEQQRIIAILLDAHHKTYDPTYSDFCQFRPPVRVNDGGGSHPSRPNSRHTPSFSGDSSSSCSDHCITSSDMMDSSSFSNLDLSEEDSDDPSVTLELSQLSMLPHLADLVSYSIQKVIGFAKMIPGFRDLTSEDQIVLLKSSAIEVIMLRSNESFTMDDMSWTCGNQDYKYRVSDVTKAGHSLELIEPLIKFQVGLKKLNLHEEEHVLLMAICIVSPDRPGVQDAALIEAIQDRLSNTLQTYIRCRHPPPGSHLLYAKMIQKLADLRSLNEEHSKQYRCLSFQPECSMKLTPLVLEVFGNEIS
How it was run: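 VDR-UAS-bla HEK293T cells in 2% charcoal-stripped FBS were stimulated with 1-alpha,25-dihydroxyvitamin D3 (3 nM final) plus compound for 16 h at 37 C. The beta-lactamase CCF4 readout was normalized to 50 nM agonist and DMSO, and Hill fits gave IC50.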

[6] = target: Retinoic acid receptor RXR-alpha (Homo sapiens) (UniProt P19793); assay: qHTS assay for small molecule agonists of retinoid X receptor alpha signaling (AID 588544; calls by dose curve;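 also: 0% = DMSO basal wells and 100% = reference agonist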)
Sequence of Retinoic acid receptor RXR-alpha (Homo sapiens) (P19793 whole entry, looked up): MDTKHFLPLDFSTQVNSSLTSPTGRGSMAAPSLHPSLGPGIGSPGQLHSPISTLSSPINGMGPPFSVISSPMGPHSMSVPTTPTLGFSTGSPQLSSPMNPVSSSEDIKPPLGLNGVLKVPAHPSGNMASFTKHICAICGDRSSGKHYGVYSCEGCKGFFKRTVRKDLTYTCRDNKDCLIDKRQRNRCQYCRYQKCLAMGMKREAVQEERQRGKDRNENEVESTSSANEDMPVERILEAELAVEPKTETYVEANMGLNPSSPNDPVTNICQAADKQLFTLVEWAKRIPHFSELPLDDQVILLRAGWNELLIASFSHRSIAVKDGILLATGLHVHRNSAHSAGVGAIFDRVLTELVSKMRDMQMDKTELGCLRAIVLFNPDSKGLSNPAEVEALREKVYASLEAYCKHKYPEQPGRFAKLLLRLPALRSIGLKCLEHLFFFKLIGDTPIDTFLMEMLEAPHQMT

[7] = target: Thyroid hormone receptor beta (Homo sapiens) (UniProt P10828); assay: qHTS assay for small molecule agonists of thyroid hormone receptor beta signaling (AID 588545; calls by dose curve;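 also: 0% = DMSO only and 100% = 10 nM T3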)
Sequence of Thyroid hormone receptor beta (Homo sapiens) (P10828 whole entry, looked up): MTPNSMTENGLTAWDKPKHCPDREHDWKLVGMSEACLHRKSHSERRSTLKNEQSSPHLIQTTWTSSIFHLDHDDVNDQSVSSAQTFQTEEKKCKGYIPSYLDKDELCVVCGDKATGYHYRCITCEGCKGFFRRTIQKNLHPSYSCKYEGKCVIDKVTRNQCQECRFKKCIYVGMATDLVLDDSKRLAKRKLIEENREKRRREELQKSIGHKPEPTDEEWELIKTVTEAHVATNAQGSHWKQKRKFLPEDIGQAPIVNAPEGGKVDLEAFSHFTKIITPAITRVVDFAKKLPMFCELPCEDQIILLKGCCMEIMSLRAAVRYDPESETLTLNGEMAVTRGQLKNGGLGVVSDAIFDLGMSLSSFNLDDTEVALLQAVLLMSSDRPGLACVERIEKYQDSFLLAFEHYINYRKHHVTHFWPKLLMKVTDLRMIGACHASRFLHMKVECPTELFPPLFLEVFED
How it was run: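 Efficacy and EC50 values derive from Hill fits of qHTS titration data, normalized to 10 nM T3 and DMSO-only wells. HEK 293 reporter cells were stimulated for 18 hrs at 37 C, with beta-lactamase activity measured by CCF4 fluorescence.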

[8] = qHTS assay for small molecule antagonists of retinoid X receptor alpha signaling (AID 588546; active = well fitted inhibition curve with a large enough effect in the signal ratio, with a control signal flat, not every such curve was filed as active; the % refers to the signal ratio;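 also: cells stimulated with 9-cis-retinoic acid as agonist; % is scaled to controls: 0 for no effect and ±100 for the full control effect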); details: HEK293T RXRa-UAS-bla, beta-lactamase ratio, antagonist mode; measured here: W530 green channel, cytotoxicity proxy
How it was run: (§1)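 Beta-lactamase reporter inhibition, read as CCF4 fluorescence ratio (ex 405, em 460/530 nm) after 2 h at RT. HEK293T UAS-bla cells, 2500/well, were stimulated with 9-cis-RA at 500 or 100 nM final alongside test compound for 18 h at 37 C.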

[9] = target: Retinoic acid receptor RXR-alpha (Homo sapiens) (UniProt P19793); assay: as above; details: HEK293T RXRa-UAS-bla, beta-lactamase ratio, antagonist mode
How it was run: as §1

[10] = target: Thyroid hormone receptor beta (Homo sapiens) (UniProt P10828); assay: qHTS assay for small molecule antagonists of thyroid hormone receptor beta signaling (AID 588547; active = well fitted inhibition curve with a large enough effect in the signal ratio, with a control signal flat, not every such curve was filed as active; the % refers to the signal ratio;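 also: cells stimulated with 0.4 nM T3 agonist during compound exposure; series mostly up to about 77 µM; % is scaled to controls: 0 for no effect and ±100 for the full control effect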); details: TR-UAS-bla HEK293, beta-lactamase ratio, antagonist mode, 18 h
How it was run: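 TR-UAS-bla GripTite HEK293 cells in 2% charcoal/dextran FBS medium; compounds 0.59 nM to 92 uM with T3 at 0.4nM final, 18 h at 37 C. Beta-lactamase read by CCF4 fluorescence (460/530 nm); Hill fits gave IC50 and efficacy.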

[11] = qHTS assay for small molecule activators of the p53 signaling pathway (AID 651743; active = well fitted activation curve with a large enough effect in the signal ratio, not every such curve was filed as active; the % refers to the signal ratio; also: series mostly up to about 92 µM; % of control where 0% means no effect); details: HCT-116 p53RE-bla, beta-lactamase FRET ratio, 16 h; activation: stronger effect = higher value
How it was run: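 Reporter: beta-lactamase driven by p53 response elements, stably integrated in HCT-116 cells. Cells seeded at 4,000/well, 5 h preincubation, compound (DMSO) 16 h at 37 C; B/G FRET substrate 2 h RT; fluorescence intensity read.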

[12] = qHTS assay for environmental chemicals that activate the Aryl hydrocarbon Receptor (AhR) signaling pathway (AID 651777); details: 1A2-DRE human hepatoma cells, luciferase, 24 h; activation: stronger effect = higher value; also: nearly all actives have a fitted effect of over 15% in size; also: potency is read from the fitted curve at half-maximal effect; as to activation: % of control where 0% means no effect
How it was run: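 Induction of CYP1A2 transcription through AhR is detected by luciferase in 1A2-DRE hepatoma cells. Compounds or DMSO act for 24 hr at 37 C before a 30 min One-Glo step at room temperature.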

[13] = target: Peroxisome proliferator-activated receptor alpha (Homo sapiens) (UniProt Q07869); assay: qHTS assay for small molecule agonists of the peroxisome proliferator-activated receptor alpha (PPARalpha) signaling pathway (AID 651778); details: PathHunter PPARalpha complementation, chemiluminescence, 6 h; max response: stronger effect = higher value; also: % of control where 0% means no effect
Sequence of Peroxisome proliferator-activated receptor alpha (Homo sapiens) (Q07869 whole entry, looked up, the tested form may be a part): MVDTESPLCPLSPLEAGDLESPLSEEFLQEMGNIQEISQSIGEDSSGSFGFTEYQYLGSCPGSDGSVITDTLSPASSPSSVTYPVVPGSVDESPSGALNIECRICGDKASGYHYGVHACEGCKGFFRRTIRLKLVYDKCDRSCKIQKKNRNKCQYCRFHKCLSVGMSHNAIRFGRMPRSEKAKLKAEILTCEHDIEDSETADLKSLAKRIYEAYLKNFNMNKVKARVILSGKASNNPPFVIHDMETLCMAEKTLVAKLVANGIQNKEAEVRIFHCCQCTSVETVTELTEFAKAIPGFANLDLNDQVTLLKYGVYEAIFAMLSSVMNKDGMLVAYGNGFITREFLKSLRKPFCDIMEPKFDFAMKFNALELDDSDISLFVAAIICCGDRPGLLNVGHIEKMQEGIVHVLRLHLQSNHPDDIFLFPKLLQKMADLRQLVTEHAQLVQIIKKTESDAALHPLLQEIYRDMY
How it was run: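 Enzyme-fragment complementation assay in which ligand-bound PPARalpha translocates and forms an active enzyme that generates chemiluminescence. Cells were plated overnight, exposed to compound for 6 hr at 37 C, and then given detection reagent for 60 min at room temperature.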

[14] = qHTS assay for small molecule agonists of the antioxidant response element (ARE) signaling pathway measured by Nrf2-dependant transcriptional activity (AID 720636; active = well fitted curve in the direction sought with a large enough effect in the repeat runs; an effect the other way counts as inactive or inconclusive;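 also: HepG2 cells with an ARE-driven luciferase reporter; % of control where 0% means no effect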)
How it was run: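 We exposed ARE-luc HepG2 cells, seeded in assay medium with 1% dialyzed FBS and allowed 6 hr to adhere, to test compounds overnight (16 hr, 37 C) before measuring luciferase with ONE-Glo.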

[15] = qHTS assay for small molecule agonists of the antioxidant response element (ARE) signaling pathway measured by Nrf2-dependant transcriptional activity - cell viability counter screen (AID 720653; active = well fitted curve in the direction sought with a large enough effect in the repeat runs; an effect the other way counts as inactive or inconclusive; also: % is scaled to controls: 0 for no effect and ±100 for the full control effect); details: ARE-bla HepG2 viability, CellTiter-Glo ATP luminescence, 16 h; max response: stronger effect = lower value
How it was run: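 ARE-bla HepG2 cells treated with compounds for 16 h at 37C; this counter screen measures viability as intracellular ATP by CellTiter-Glo luminescence after 30 min at room temperature.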

[16] = qHTS assay for cell viability of HEK293 cells (AID 743288); details: ATP luminescence (CellTiter-Glo), 18 h; max response: stronger effect = lower value; also: % is scaled to controls: 0 for no effect and ±100 for the full control effect; nearly all actives have a fitted effect of over 50% in size
How it was run: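 After 18 h compound exposure at 37 C, parental HEK293 cells (2,000/well) are lysed with CellTiter-Glo and luminescence is read following 30 min at room temperature.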

[17] = qHTS assay for cell viability of the p53RE-bla HCT-116 cell line (AID 743292); also: % is scaled to controls: 0 for no effect and ±100 for the full control effect; nearly all actives have a fitted effect of over 55% in size
How it was run: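 In this qHTS counter-screen, metabolically competent p53RE-bla HCT-116 cells were counted via their ATP content. Compounds were applied for 16 h at 37 C and luciferase-coupled luminescence was measured.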

[18] = target: Nuclear receptor subfamily 1 group I member 2 (Rattus norvegicus) (UniProt Q9R1A7); assay: qHTS assay for small molecule activators of the rat pregnane X receptor (rPXR) signaling pathway (AID 651751; call rule not given here; also: 0% is about no effect); details: rPXR reporter cells, luciferase (One-Glo), 24 h
Sequence of Nuclear receptor subfamily 1 group I member 2 (Rattus norvegicus) (Q9R1A7 whole entry, looked up): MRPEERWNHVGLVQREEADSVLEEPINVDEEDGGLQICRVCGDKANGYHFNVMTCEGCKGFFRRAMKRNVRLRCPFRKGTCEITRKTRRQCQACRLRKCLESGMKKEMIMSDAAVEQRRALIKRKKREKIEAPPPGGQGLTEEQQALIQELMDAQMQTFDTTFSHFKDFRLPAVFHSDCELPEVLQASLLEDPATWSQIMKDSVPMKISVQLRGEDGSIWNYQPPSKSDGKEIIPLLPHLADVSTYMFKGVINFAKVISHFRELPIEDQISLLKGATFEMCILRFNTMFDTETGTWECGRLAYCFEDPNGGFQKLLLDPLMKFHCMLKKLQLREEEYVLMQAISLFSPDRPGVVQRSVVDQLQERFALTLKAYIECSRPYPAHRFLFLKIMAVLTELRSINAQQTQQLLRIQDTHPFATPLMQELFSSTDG

[19] = target: Estrogen receptor (Homo sapiens) (UniProt P03372); assay: qHTS assay for small molecule agonists of estrogen receptor alpha signaling (AID 588514; calls by dose curve;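 also: 0% = vehicle only and 100% = reference agonist; nearly all actives have a fitted effect of over 70% in size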)
How it was run: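 Fluorescence from CCF4 cleavage reports ER-alpha-driven beta-lactamase expression in HEK 293 cells treated 18 hrs at 37 C. Data normalized to 17-beta-estradiol (20 nM) and DMSO, fitted to Hill equation.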

[20] = target: Peroxisome proliferator-activated receptor delta (Homo sapiens) (UniProt Q03181); assay: qHTS assay for small molecule agonists of peroxisome proliferator-activated receptor delta signaling (AID 588534; calls by dose curve;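 also: 0% = DMSO basal wells and 100% = positive control agonist at 10 µM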)
Sequence of Peroxisome proliferator-activated receptor delta (Homo sapiens) (Q03181 whole entry, looked up): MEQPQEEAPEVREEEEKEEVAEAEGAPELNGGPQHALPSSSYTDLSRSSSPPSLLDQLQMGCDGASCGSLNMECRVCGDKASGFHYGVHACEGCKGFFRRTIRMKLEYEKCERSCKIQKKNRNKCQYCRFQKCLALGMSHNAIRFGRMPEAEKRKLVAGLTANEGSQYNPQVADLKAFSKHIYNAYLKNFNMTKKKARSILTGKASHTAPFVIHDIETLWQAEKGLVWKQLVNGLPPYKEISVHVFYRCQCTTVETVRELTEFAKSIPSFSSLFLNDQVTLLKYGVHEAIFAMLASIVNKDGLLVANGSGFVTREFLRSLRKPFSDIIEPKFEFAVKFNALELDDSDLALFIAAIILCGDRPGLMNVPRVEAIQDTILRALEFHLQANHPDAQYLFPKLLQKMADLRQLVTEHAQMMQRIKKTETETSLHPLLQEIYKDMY
How it was run: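 EC50 and efficacy values derive from Hill fits of a concentration series in a beta-lactamase reporter cell assay. Exposure is 18 hrs at 37 C, with CCF4 fluorescence as the readout.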

CCOP(=S)(S)OCC
-11.3%: max response [8]
11%: max response [2]
inactive: Potency [1] | Potency [3] | Potency [4] | Potency [5] | Potency [6] | Potency [7] | max response [9] -16.6% | activity change % (negative = inhibition) [10] 8.37% | activation [11] -1.75% | activation [12] 0.356% | max response [13] -2.08% | Potency [14] | max response [15] 2.15% | max response [16] -0.594% | Potency [17] | max response [18] 1.97%

Cc1cc(Cl)ccc1OC(C)C(=O)O (configuration not stated)
36.3%: max response [2]
inactive: Potency [1] | Potency [19] | outcome [20] | Potency [4] | Potency [6] | Potency [7] | max response [9] -2.46% | activity change % (negative = inhibition) [10] -3.04% | activation [11] -1.95% | activation [12] 0.794% | max response [13] 2.19% | Potency [14] | max response [16] 0.82% | Potency [17] | max response [18] -0.122%
-2.86%: max response [8]

CCOC(=O)Nc1cccc(OC(=O)Nc2ccccc2)c1
0.0057%: max response [8]
9.77%: max response [2]
active: Potency [12] 44.7 µM
inactive: Potency [1] | Potency [19] | Potency [3] | Potency [4] | Potency [5] | Potency [6] | Potency [7] | max response [9] -20.8% | activity change % (negative = inhibition) [10] 5.59% | max response [13] -0.828% | max response [15] -18.4% | max response [16] -5.43% | Potency [17]

O=S(=O)(O)C(F)(F)C(F)(F)C(F)(F)C(F)(F)C(F)(F)C(F)(F)F
-35.3% and 95.7%: max response [2]
inactive: Potency [1] | outcome [20] | Potency [3] | Potency [4] | Potency [5] | Potency [6] | Potency [7] | max response [9] -0.502% | activity change % (negative = inhibition) [10] 23.1% | activation [11] -1.95% and 1.08% | activation [12] 2.71% and 0.937% | max response [13] 12% and 14.9% | Potency [14] | max response [15] 4.85% and -13.8% | max response [16] -20.2% and -14.6% | Potency [17] | max response [18] -2.73% and -3.57%
0.0729%: max response [8]

CCOP(=O)(NC(C)C)Oc1ccc(S(C)=O)c(C)c1 (configuration not stated)
inactive: Potency [1] | Potency [3] | Potency [5] | Potency [6] | Potency [7] | max response [9] 0.125% | activity change % (negative = inhibition) [10] 7.26% | activation [11] -0.147% | activation [12] 3.87% | max response [13] -2.3% | Potency [14] | max response [15] 20.7% | max response [16] -0.132% | Potency [17] | max response [18] -1.03%
-19.9%: max response [2]
-12.4%: max response [8]
